HepG2 tox: HepG2 cytotoxicity, counter-screen for TGF-b inhibitors; HepG2 CAGA-GFP viability, ATP luminescence, 18 h; Potency, µM (highest dose often 46.1 µM), inactives show at the top dose activity change, negative = cytotoxicity, hits mostly cytotoxic; actives 0.76% (n = 410,000); AID 588856; also: potency is read from the fitted curve at half-maximal effect
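HepG2 CAGA-GFP cells (1000/well, DMEM with 1% FBS) received compound, then TGF-beta at 500 pg/mL final, and were incubated 18 hours at 37 degrees C. Viability was read by CellTiter-Glo luminescence. Media-only wells were set as complete cell-killing and DMSO as no toxicity.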
IL-1B inflam inh: blocks inflammasome-driven IL-1 beta release; activity change, % at 57.5 µM; actives 4.7% (n = 360,000); THP-1 LPS/ATP IL-1B secretion, AlphaLISA, 16 h; stronger effect = lower value; in the data active = activity change below about -50%; inconclusive = mostly about -30% to -49%; also: % is scaled to controls: 0 for no effect and ±100 for the full control effect
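Secreted IL-1B measured by AlphaLISA bead assay after 16 h compound exposure of THP-1 cells; compounds (final up to 57.5 uM) added 1 h before LPS (250 ng/mL) and ATP (1.25 mM) stimulation; lower signal means less secretion.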
TDP1 cell noCPT: qHTS for Inhibitors of human tyrosyl-DNA phosphodiesterase 1 (TDP1): qHTS in cells in absence of CPT | DT40 Tdp1-/- hTDP1 cells, no CPT, ATP luminescence, 48 h | Potency, µM (doses to about 46.2 µM), for inactives: top-dose activity change, negative = growth inhibition, actives largely listed as inhibitors | actives 15% (n = 420,000) | AID 686978, 2013; also: potency is read from the fitted curve at half-maximal effect; % is scaled to controls: 0 for no effect and ±100 for the full control effect; nearly all actives have a fitted effect of over 55% in size
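Seeded 400 DT40-hTDP1 cells/well (vehicle DMSO, no 20 nM CPT); pinned compounds; ≥48 hr at 37 °C; CellTiter-Glo luminescence as viability measure.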
DT40 TDP1 CPT: growth inhibition of DT40 Tdp1-/-;hTDP1 cells with camptothecin (screen for TDP1 inhibitors) | chicken DT40 Tdp1-/-;hTDP1 cells + 20 nM CPT, ATP luminescence, 48 h | Potency, µM (highest dose often 46.2 µM), inactives show top-dose activity change, negative = growth inhibition, actives largely listed as inhibitors | actives 12% (n = 420,000) | AID 686979; also: potency is read from the fitted curve at half-maximal effect; % is scaled to controls: 0 for no effect and ±100 for the full control effect; nearly all actives have a fitted effect of over 55% in size
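Chicken DT40 Tdp1-/- cells complemented with human TDP1, 400 cells/well, exposed to compounds plus 20 nM camptothecin for at least 48 h at 37 C; viability read as ATP content by CellTiter-Glo luminescence.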
TGFb SMAD3 inh: inhibitors of TGF-b signaling | HepG2 CAGA-GFP TGF-b/SMAD3 reporter, GFP fluorescence, 18 h; TGF-beta stimulated, 500 pg/mL final | actives 1.2% (n = 410,000) | Potency, µM (series often up to 46.1 µM), for the others: at the highest dose activity, negative = inhibition, usual class: inhibitors; also: potency is read from the fitted curve at half-maximal effect; % is scaled to controls: 0 for no effect and ±100 for the full control effect; nearly all actives have a fitted effect of over 65% in size
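HEPG2 CAGA-GFP, 1000 cells/well; 2 h settle, 37 C; cpd via pin tool; TGF-b 500 pg/mL final; 18 h, 37 C; GFP imaging ex488/em500-530; %Activity normalised to -TGF-b and +DMSO controls; CRC fit, curve class.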
TDP1 inh: TDP1 (human) enzyme inhibition | recombinant TDP1, AlphaScreen DNA substrate cleavage | Potency, µM (series often up to 130 µM), inactives show at the top dose activity change, negative = inhibition, most hits filed as inhibitors | actives 0.28% (n = 350,000); also: potency is read from the fitted curve at half-maximal effect; % is scaled to controls: 0 for no effect and ±100 for the full control effect; nearly all actives have a fitted effect of over 40% in size
Target sequence (Q9NUW8 whole entry, looked up): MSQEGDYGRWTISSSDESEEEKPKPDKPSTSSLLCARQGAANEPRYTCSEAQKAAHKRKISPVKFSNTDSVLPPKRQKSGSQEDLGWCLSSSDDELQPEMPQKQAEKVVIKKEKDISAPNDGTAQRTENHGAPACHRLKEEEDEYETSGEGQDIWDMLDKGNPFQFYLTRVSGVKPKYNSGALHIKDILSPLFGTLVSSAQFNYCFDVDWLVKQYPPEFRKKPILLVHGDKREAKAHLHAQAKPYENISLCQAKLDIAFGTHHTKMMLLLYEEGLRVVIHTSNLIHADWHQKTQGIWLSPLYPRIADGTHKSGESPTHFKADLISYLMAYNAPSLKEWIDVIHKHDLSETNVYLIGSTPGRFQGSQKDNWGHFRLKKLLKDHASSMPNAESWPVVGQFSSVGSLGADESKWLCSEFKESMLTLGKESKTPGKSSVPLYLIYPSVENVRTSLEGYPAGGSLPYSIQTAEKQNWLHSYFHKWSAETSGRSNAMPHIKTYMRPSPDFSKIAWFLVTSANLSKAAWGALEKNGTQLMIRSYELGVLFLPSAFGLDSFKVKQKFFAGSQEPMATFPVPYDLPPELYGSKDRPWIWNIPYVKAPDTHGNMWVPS
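Steps: enzyme plus compound, 15 min RT; add biotin/phosphotyrosine-FITC oligonucleotide (15 nM final), react 5 min; add donor/acceptor beads (10 ug/ml final), 10 min; read AlphaScreen. Tdp1 at 1 nM final.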
Starred values were filed as active, the others as inactive; ? = inconclusive; / = no result shown; [ ] = remark or other dose. Compounds with a hit are over-represented: about 19% of the library has one in this group of screens. Unless noted, calls follow the shape of the dose curve; as a rule, active = well fitted curve in the direction sought with a large enough effect; inconclusive = small, poorly fitted or top-dose-only effect, or another doubt; inactive = no such curve, though single readings can be large; an effect the other way counts as inactive or inconclusive.

SMILES | HepG2 tox | IL-1B inflam inh | TDP1 cell noCPT | DT40 TDP1 CPT | TGFb SMAD3 inh | TDP1 inh
COc1ccc(-c2noc(N3CCC(C(=O)Nc4cccc(C)c4C)CC3)n2)cc1 | -14.4% | / | 14.6µM* | ? | ? | 8.1%
COCCN(C(=O)c1ccccc1F)c1nc(-c2ccc(OC)cc2)cs1 | -0.4% | ? | ? | -3.1% | 7.2% | 0.1%
CC(Sc1nnc(-c2cccnc2)o1)C(=O)NC1CCCCC1 (stereo not given) | 3.6% | 7.4 | -0.4% | -2.4% | -3.8% | 0.7%
Cn1c(=O)n(C)c2cc(NS(=O)(=O)c3ccccc3)ccc21 | -0.5% | -7.5 | -5.8% | ? | 8.4% | 1.8%
Cc1cc2c(c(-c3cnccn3)c1)OC(CNC(=O)c1cc(Cl)ccc1F)C2 (stereo not given) | / | / | -14.5% | 14.2% | / | /
Cc1cn(S(=O)(=O)c2ccc(F)c(Cl)c2)cn1 | -1.9% | / | -5.0% | 5.8% | -15.3% | 1.3%
CCOC(=O)c1cnc2cc(-c3ccc(OCC)cc3)nn2c1-c1ccccc1 | 0.9% | / | 8.2µM* | 14.6µM* | -13.2% | 2.6%
COCCCNC(=S)NC(=O)c1ccc(C)cc1 | -2.6% | 0.0 | 18.4µM* | 0.2% | 22.0% | 6.8%
Cn1c(N)c(C(C[N+](=O)[O-])c2ccccc2Cl)c(=O)n(C)c1=O (stereo not given) | -2.3% | 8.1 | 4.61µM* | 4.11µM* | -13.7% | /
Cc1cc(CNC(=O)c2cnn(-c3ncc4c(n3)-c3ccccc3CC4)c2C2CC2)on1 | / | / | ? | 16.4µM* | / | /
Cc1ccc(Cl)cc1N1C(=O)CC(C)(C)CC1=O | -1.0% | 5.3 | -11.7% | -15.0% | 30.2% | /
CC1CCCC(NC(=O)COC(=O)c2cc(S(=O)(=O)N3CCCCC3)ccc2N2CCOCC2)C1C (stereo not given) | -2.0% | 2.4 | ? | -26.3% | -11.9% | 6.6%
OCCN(CCO)c1ncnc2c1cnn2-c1ccc(F)cc1 | -10.1% | / | -3.2% | -0.3% | 9.5% | 2.6%
CCCC(=O)NC(c1ccc(C(C)C)cc1)c1ccc2cccnc2c1O (stereo not given) | -30.3% | 146.2 | 2.31µM* | 5.17µM* | -26.1% | /
Cc1ccccc1NC(=O)N1CCC(NC(=O)C2CCCCC2)CC1 | 6.9% | -12.6 | -10.9% | -3.4% | 15.3% | 2.0%
CC(=O)Nc1ccc(/C=C/c2sc3ccccc3[n+]2CCCCI)cc1 | -20.6% | / | ? | ? | 15.3% | /
CC(C)CNS(=O)(=O)c1cc(C(=O)O)c(Cl)cc1Cl | -5.6% | 6.3 | 4.4% | 4.4% | 1.5% | -2.8%
CCCOc1ccc(-c2nonc2NC(=O)c2oc3ccc(Cl)cc3c2C)cc1OCCC | 0.6% | / | 7.31µM* | ? | 6.5% | 2.5%
Cc1ccc(C)c(OCC(=O)Nc2ccc(N3CCOCC3)cc2N2CCOCC2)c1 | -46.5% | 10.7 | ? | ? | -2.2% | 11.4%
CCCCC(=O)Nc1nc(C)c(-c2csc(Nc3ccccc3OC)n2)s1 | -0.6% | -19.3 | ? | 23.1µM* | -3.7% | 3.9%
Cc1ccc(CN=Cc2[nH]c3ccc(Br)c(Cl)c3c2O)cc1 | 17.8µM* | 0.0 | 20.6µM* | ? | -7.1% | -7.0%
O=C(CN1CCN(S(=O)(=O)c2ccc(F)cc2)CC1)Nc1ccc(Cl)c(C(F)(F)F)c1 | -6.9% | -59.7* | 9.2µM* | 18.4µM* | ? | 9.6%
CC(C)/C=C1\CC/C(=C\c2ccc(N(C)C)cc2)C1=O | 21.1% | ? | ? | -28.3% | -6.7% | 2.6%
CC(=O)Nc1nc2ccc(S(=O)(=O)N3CCCC3)cc2s1 | 5.8% | 69.6 | -17.6% | ? | -2.0% | 1.2%
O=c1oc2ccccc2c2c1ncn2CCN1CCOCC1 | -9.3% | 0.0 | ? | ? | -22.1% | 3.9%
SMILES | HepG2 tox | IL-1B inflam inh | TDP1 cell noCPT | DT40 TDP1 CPT | TGFb SMAD3 inh | TDP1 inh
COc1ccc(C(=O)Oc2c(OC)cc(C(=S)N3CCOCC3)cc2OC)cc1OC | 6.9% | 17.2 | -35.6% | -23.5% | -1.3% | /
Cc1ccc(NC(=O)CN(C)S(=O)(=O)c2ccc3c(c2)n(C)c(=O)c(=O)n3C)c(C)c1 | -1.2% | 10.9 | ? | 18.4µM* | 4.5% | 1.1%
O=C(Nc1ccc2c(c1)OCCO2)c1cc2ccccc2o1 | -28.9% | -67.7* | ? | -29.1% | -3.7% | 0.0%
Cc1cccc(N2CCN(Cc3nc(-c4cccc(Cl)c4)oc3C)CC2)n1 | -3.0% | 25.1 | ? | ? | -13.3% | 2.4%
COc1cccc(-c2nc(=S)c3c(n2Cc2ccco2)CCCC3)c1 | -20.0% | 0.0 | ? | 16.4µM* | 5.9% | 8.7%
C[C@@H]1NS(=O)(=O)[C@H]2C[C@@H]3C=C[C@]2(O3)[C@H]1OC(=O)c1ccc(C(C)(C)C)cc1 | -6.1% | 0.0 | 16.4µM* | 23.1µM* | -9.3% | 2.9%
OCCNc1ncnc2c1ncn2[C@H]1CN(C2CCCC2)C[C@@H](CO)O1 | 6.5% | 22.2 | 1.2% | -1.2% | -0.3% | /
COc1ccc(S(=O)(=O)NCC(c2ccco2)N2CCc3ccccc32)cc1 (stereo not given) | -5.1% | -15.6 | 14.6µM* | ? | ? | /
Cc1cc(C)n(-c2nc(C)c(C)c(=O)n2CC(=O)Nc2ccc(Cl)c(Cl)c2)n1 | 3.0% | / | 7.31µM* | 14.6µM* | 22.0% | -2.6%
COc1ccc(NCc2cc3cc4c(cc3n(CC(=O)Nc3ccccc3)c2=O)OCO4)cc1 | -10.0% | / | 4.11µM* | 5.17µM* | -5.6% | 11.3%
CCCCN(CCCC)CCNC(=O)CSCc1ccc(C)cc1 | -11.3% | -8.7 | 20.6µM* | 25.9µM* | -3.6% | 0.0%
CC(=O)Nc1cccc(-c2csc(C(C)(O)c3cccc(F)c3)n2)c1 (stereo not given) | -8.5% | 58.7 | ? | 23.1µM* | -2.0% | /
CC(=O)Nc1ccc(Nc2nc(Nc3ccc(Cl)cc3)nc(N3CCOCC3)n2)cc1 | -26.1% | / | 0.794µM* | 1.26µM* | 12.2% | 0.8%
Cc1cc2[nH]c(=O)c(=O)[nH]c2cc1S(=O)(=O)N1CCC(C)CC1 | -3.6% | 28.5 | -7.3% | 5.2% | 18.9% | /
C[C@@H]1CCCCO[C@@H](CN(C)Cc2ccc3c(c2)OCO3)[C@@H](C)CN([C@H](C)CO)C(=O)c2cc(N(C)C)ccc2O1 | -35.2% | -25.3 | -7.7% | -2.7% | -19.4% | /
CCCCC/C=C\C/C=C\C/C=C\CCCCC(=O)NC(C)C(=O)O (stereo not given) | / | / | / | / | / | 5.6%
